Data taken from PubChem BioAssay AID651820 (National Center for Advancing Translational Sciences (NCATS), 2012).
The whole screen tested about 340,000 compounds, of which about 12,000 (3.5%) were called active. Not shown: some 18% with an inconclusive outcome. This excerpt belongs to a sample that is enriched for actives. A number with no mark means an inactive call. Calls come from the whole dose curve; as a rule, active = well fitted inhibition curve with a large enough effect; inconclusive = small, poorly fitted or top-dose-only effect, or another doubt; inactive = no such curve, though single readings can be large or run the other way.

Assay: qHTS Assay for Inhibitors of Hepatitis C Virus (HCV)
Conditions: Huh7.5.1 HCVcc-Cre infection, luciferase reporter, 44 h; series mostly up to 41.8 µM; activity change, negative = inhibition: at the top concentration
From the text: Hepatitis C virus (HCV) infects about 200 million people in the world. Many infected people progress to chronic liver disease including cirrhosis with a risk of developing liver cancer. To date, there is no effective vaccine for hepatitis C. Current therapy based on interferon is only effective in about half of the patients and is associated with significant adverse effects. The fraction of people with HCV who can complete a successful treatment is estimated to be no more than 10 percent. Recent development of direct-acting antivirals against HCV, such as protease and polymerase inhibitors, is promising but still requires combination with peginterferon and ribavirin for maximal efficacy. In addition, these agents are associated with high rate of resistance and many have significant side effects. Due to the lack of a culture system for infectious HCV, the search for new HCV drugs has been greatly hampered. […] High-throughput screening (HTS) with an infectious HCV system would cover the complete spectrum of potentially druggable targets in all stages of HCV lifecycle, and would have more biological relevance than other cell-based assays. Moreover, targeting several key processes in the viral life cycle may not only increase antiviral efficacy; more importantly, it may also reduce the capacity of the virus to develop resistance to the compound. The goal of this project is to identify novel HCV inhibitors as new therapies for hepatitis C, using a highly sensitive and specific assay platform which is based on a HCV infectious cell culture system established in the laboratory and adapted for high-throughput HCV drug screen. NIH Chemical Genomics Center [NCGC] NIH Molecular Libraries Probe Centers Network [MLPCN] MLPCN Grant: MH095511 Assay Submitter (PI): Jake Liang, NIDDK
The assay will start with plating 1,000 cells/well in 3 µL volume and culture for 4 h. Then 23 nL of compounds from the library collection will be added to each well, followed by adding 2.5 µL of HCVcc-Cre virus (~ 0.5 moi) and further cultured for 44 h before the luciferase assay. A volume of 4.5 µL luciferase substrates will be added to each well and the plates will be incubated at room temperature for 15 min. and then read for 15 sec. for the luciferase activity
% is set by controls: 0 for no effect and ±100 for the full control effect.

In order of falling “activity change, negative = inhibition” value:
1. Cc1noc(C)c1NC(=O)Nc1cccc2c1O[C@H](CN(C)C(=O)Nc1ccccc1)[C@@H](C)CN([C@H](C)CO)C2=O  25.4%
2. COc1ccccc1C(=O)NCCC(=O)NN1C(=O)NC2(CCCCC2)C1=O  19.8%
3. CCOC(=O)c1ccccc1NC(=O)COC(=O)C(Cc1c[nH]c2ccccc12)NC(C)=O (stereo unspecified)  17%
4. Cc1cccc(N2CCN(Cc3nc(C4CC4)no3)CC2)n1  16.5%
5. Cc1noc(C)c1NC(=O)Nc1ccc2c(c1)C(=O)N([C@H](C)CO)C[C@H](C)[C@@H](CN(C)C(=O)Nc1ccccc1)O2  14.4%
6. Cc1cc(C)c(S(=O)(=O)NCC(c2ccc3c(c2)OCO3)N2CCOCC2)c(C)c1 (stereo unspecified)  13.2%
7. O=C1CCCCC1Sc1ccc(Cl)cc1[N+](=O)[O-] (stereo unspecified)  11.8%
8. Cc1ccn(-c2cccc(-n3ccc(C)n3)n2)n1  11.3%
9. COc1cc(/C=C/CNC[C@H]2O[C@@H](n3cnc(C(N)=O)n3)[C@H](O)[C@@H]2O)ccc1O  9.64%
10. O=C(COC(=O)/C=C/c1ccc(OC(F)F)cc1)NC1CCCCC1  7.61%
11. Cc1ccc(C)c(C(=O)COC(=O)Cn2[nH]c(=O)c3ccccc3c2=O)c1  6.08%
12. CN(C)CCNC(=O)Cc1ccc([N+](=O)[O-])cc1  5.72%
13. CCOC(=O)c1c(NC(=O)CSc2cn(CC)c3ccccc23)sc2c1CCC2  5.24%
14. O=C(CN1C(=O)NC2(CCCCCC2)C1=O)NCc1ccc(F)cc1  3.95%
15. COc1ccc(S(=O)(=O)N2CCN(CC(=O)N3c4ccccc4CC3C)CC2)cc1OC (stereo unspecified)  1.67%
16. O=C(Nc1ccc(F)c([N+](=O)[O-])c1)C1CCCO1 (stereo unspecified)  0.692%
17. CCOc1ccc(NC(=O)CN(C)C(=O)CSc2ccccc2)cc1OCC  -2.17%
18. COc1cc2ccccc2cc1C(=O)N1CCOCC1  -2.47%
19. O=C(NCCc1ccccc1)c1cccc(NC(=O)c2ccccc2)c1  -4.33%
20. OCC[C@H]1C[C@H](O)[C@@H](O)[C@]2(CCc3ccccc3O2)O1  -5.5%
21. Nc1nonc1-n1nnc(C(=O)N/N=C/c2ccccc2O)c1CN1CCCC1  -7.74%
22. CCOC(=O)c1c(NC(=S)NC)sc2c1CCCC2  -8.22%
23. CCOC(=O)c1c(NC(=S)NC(=O)c2ccco2)sc2c1CCCC2  -9.06%
24. Cc1cccc(C)c1Nc1nnc(SCC(=O)Nc2sccc2C#N)s1  -9.42%
25. Cc1csc(SCC(=O)Nc2sccc2C#N)n1  -12.8%
26. COc1ccccc1NC(=O)COC(=O)CNC(=O)C1CCCCC1  -14.3%
27. CCC1(C)Cc2c(sc3nc(SC)nc(N)c23)CO1 (stereo unspecified)  -16.9%
28. CCOC(=O)Cn1c(SC)nc2sc3c(c2c1=O)CC(C)(C)OC3  -22%
29. CN(C)C(CNC(=O)Cc1ccc([N+](=O)[O-])cc1)c1ccccc1 (stereo unspecified)  -24.7%
30. CCOC(=O)c1c(NC(=S)Nc2ccccc2C)sc2c1CCC2  -26.7%

With `Cc1noc(C)c1NC(=O)Nc1ccc2c(c1)C(=O)N([C@H](C)CO)C[C@H](C)[C@@H](CN(C)C(=O)Nc1ccc(C(F)(F)F)cc1)O2` the Potency was 3.98 µM (active).
With `CCC1(C)Cc2c(sc3nnn(CC(=O)Nc4ccc(Cl)cc4)c(=O)c23)CO1` (stereo unspecified) the Potency was 11.2 µM (active).
In the case of `Cc1cccc(N2O[C@H]3C=CC2CCCC3)n1`, the Potency is reported as 25.1 µM (active).
In the case of `CCOC(=O)c1c(NC(=O)C(C)Sc2c[nH]c3ccccc23)sc2c1CCC2` (stereo unspecified), the Potency is reported as 11.2 µM (active).
With `CCCOC(=O)Nc1sc2c(c1C(=O)OCC)CCC2` the Potency was 10 µM (active).
With `CC(c1nnc(SCC(=O)Nc2sccc2C#N)n1-c1ccc(Cl)cc1)N(C)C` (stereo unspecified) the Potency was 22.4 µM (active).
With `CC(C)(C)OC(=O)N1CCC(C(=O)Nc2cccc(C(=O)NCCc3ccccc3)c2)CC1` the Potency was 8.91 µM (active).
In the case of `CN(CCc1ccccc1)C(=O)c1cccc(NC(=O)Cc2cccc(NC(=O)C3CCCN(C(=O)CCc4ccccc4)C3)c2)c1` (stereo unspecified), the Potency is reported as 0.794 µM (active).
In the case of `CN(CCc1ccccc1)C(=O)c1cccc(NC(=O)Cc2cccc(NC(=O)C3CCCN(C(=O)C4CCC4)C3)c2)c1` (stereo unspecified), the Potency is reported as 10 µM (active).
For `CN(C(=O)c1cccc(NC(=O)Cc2ccc([N+](=O)[O-])cc2)c1)C1CCC1`, the Potency was 3.16 µM (active).

In order of falling activity change, negative = inhibition:
1. COC(=O)[C@@]1(C)[C@H]2C(=O)N(Cc3ccccc3)C(=O)[C@H]2[C@H]2CN=C(SCC3CC3)N21  -7.38% [at 8.37 µM]
2. O=C(Cc1ccc(NC(=O)C2CCCN(C(=O)CCc3ccccc3)C2)cc1)Nc1ccc(C(=O)N2CCOCC2)cc1 (stereo unspecified)  -13.7% [at 8.37 µM]
3. O=C(NCc1ccccc1)c1cccc(NC(=O)C2CCCCC2)c1  -17.2% [at 8.37 µM]
4. CN(C(=O)c1cccc(NC(=O)Cc2cccc(NC(=O)C3CCCN(C(=O)C4CC4)C3)c2)c1)C1CCC1 (stereo unspecified)  -22.6% [at 8.37 µM]
5. O=C(Cc1ccc(NC(=O)C2CCCN(C(=O)C3CCCCC3)C2)cc1)Nc1cccc(C(=O)N2CCCCC2)c1 (stereo unspecified)  -22.8% [at 8.37 µM]
6. CN(C(=O)c1cccc(NC(=O)Cc2ccc(NC(=O)C3CCCN(C(=O)C4CCCC4)C3)cc2)c1)C1CCC1 (stereo unspecified)  -26.3% [at 8.37 µM]
